# Laboratory results published in PubChem BioAssay (EPA / NIEHS).
# Inconclusive results are not listed. Activity calls are given as the source filed them. The calls were made as follows: active = hit-call score of the fitted dose curve at least 0.9, where 1 is the maximum; inconclusive = response in the unintended direction; inactive = score below 0.9.
# Target: Retinoic acid receptor RXR-alpha (Homo sapiens) (UniProt P19793)
# Assay: ATG_RXRa_TRANS: Attagene TRANS-FACTORIAL HepG2 Assay for human Retinoid X Receptor alpha (RXRa) (AID 2283012)
# Experimental: ATG_TRANS is a cell-based, multiplexed-readout assay that uses HepG2, a human liver cell line, with measurements taken at 24 hours after chemical dosing in a 24-well plate.ATG_RXRa_TRANS is one of 30 assay component(s) measured or calculated from the ATG_TRANS assay. It is designed to make measurements of mRNA induction, a form of inducible reporter, as detected with fluorescence intensity signals by Reverse transcription polymerase chain reaction (RT-PCR) and Capillary electrophoresis technology.Data from the assay component ATG_RXRa_TRANS was analyzed into 1 assay endpoint. This assay endpoint, ATG_RXRa_TRANS, was analyzed in the positive analysis fitting direction relative to DMSO as the negative control and baseline of activity. Using a type of inducible reporter, measures of mRNA for gain-of-signal activity can be used to understand the reporter gene at the transcription factor-level as they relate to the gene RXRA. Furthermore, this assay endpoint can be referred to as a primary readout, because this assay has produced multiple assay endpoints where this one serves a reporter gene function. To generalize the intended target to other relatable targets, this assay endpoint is annotated to the nuclear receptor intended target family, where the subfamily is non-steroidal.
# Human liver HepG2 cells are transiently transfected with multiple reporter transcription units (MRTUs) in 6-well plates using FuGene 6 reagent (Roche; 3 ml FuGene/1 mg DNA). The MRTU constructs are regulated by a cis-regulating element (promoter). […] A major difference between the CIS and TRANS system is that in CIS activities of endogenous TFs are measured, whereas the TRANS assay evaluates changes in activities of exogenous, chimeric NR-Gal4 proteins. […] At the end of 24 hour incubation, total RNA was isolated using TriZol reagent (Invitrogen). The isolated RNA is then reverse-transcribed using oligo(dT) primer and Mo-MLV reverse transcriptase (Invitrogen) with DNAse I (Ambion) treatment for 30 min. The one-tenth of the produced cDNA was amplified by PCR using Taq DNA polymerase (Invitrogen) and two reporter sequence-specific primers. The PCR products were fluorescently labeled by primer extension with 6-arboxyfluorescein (6-FAM) 5'-labeled reporter sequence-specific primer (2 min at 95 C, 20 s at 68 C and 10 min at 72 C) and these products were digested with 5U of HpaI (New England Biolabs) for 2h at 37 C. The fragments were purified using Qiaquick PCR columns (Qiagen), analyzed on an ABI 3130xL genetic analyzer (Applied Biosystems) with peak positions identified by using a set of X-rhodamine (ROX)-labeled MapMarker1000 molecular weight standards (BioVentures). The raw capillary electrophoresis data was processed using Attagraph software (Attagene).
# Retinoic acid receptor RXR-alpha (Homo sapiens), sequence (P19793 whole entry, looked up): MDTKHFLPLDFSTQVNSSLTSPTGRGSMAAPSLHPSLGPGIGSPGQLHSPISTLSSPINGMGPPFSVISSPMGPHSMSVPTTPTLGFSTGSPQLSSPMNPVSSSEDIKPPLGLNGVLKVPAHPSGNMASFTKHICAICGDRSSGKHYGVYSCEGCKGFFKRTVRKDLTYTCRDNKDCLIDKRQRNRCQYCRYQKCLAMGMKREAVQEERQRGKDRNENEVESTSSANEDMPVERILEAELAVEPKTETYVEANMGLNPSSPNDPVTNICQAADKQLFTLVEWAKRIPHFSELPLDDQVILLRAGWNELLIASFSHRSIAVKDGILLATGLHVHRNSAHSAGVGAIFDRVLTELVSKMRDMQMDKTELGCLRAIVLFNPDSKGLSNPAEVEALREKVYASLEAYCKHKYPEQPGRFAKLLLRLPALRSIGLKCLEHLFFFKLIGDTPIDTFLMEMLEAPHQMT
Compound,outcome,AC50
CCCOC(=O)CC,inactive,–
CNC(=C[N+](=O)[O-])NCCSCc1ccc(CN(C)C)o1,inactive,–
O=[N+]([O-])c1cc(N(CCO)CCO)ccc1NCCO,inactive,–
CC(O)COCC(C)O (stereo not given),inactive,–
CCCCCCCCCCCCCCCCCC(=O)OCCCCCCCCCCCCCC(C)C,inactive,–
CCC(=O)OCC=Cc1ccccc1,inactive,–
C[C@]12CC[C@@H]3c4ccc(O)cc4CC[C@H]3[C@@H]1CC[C@@H]2O,inactive,–
CC/C(=C(\c1ccccc1)c1ccc(OCCN(C)C)cc1)c1ccccc1,inactive,–
CC(O)CN (stereo not given),inactive,–
CCOc1ccc(NC(C)=O)cc1,inactive,–
C=C(C)C(=O)OCCC[Si](OC)(OC)OC,inactive,–
CC(CCO)CC(C)(C)C (stereo not given),inactive,–
C#C[C@]1(O)CC[C@H]2[C@@H]3CCc4cc(O)ccc4[C@H]3CC[C@@]21C,inactive,–
c1ccc(Cc2ccccc2)cc1,inactive,–
CCCCC1CCCCC(=O)O1 (stereo not given),inactive,–
CCCCCCCCCCCCS,inactive,–
C=CCOCC(O)CO (stereo not given),inactive,–
CCCCC/C=C\C=C\C(=O)OCC,inactive,–
CN(C)CCC=C1c2ccccc2CCc2ccccc21,inactive,–
CC(C)=CC(=O)O,inactive,–

Compound,outcome,AC50
C=C(C)CCCC(C)CCO (stereo not given),inactive,–
C/C=C(\C)C(=O)OC/C=C(\C)CCC=C(C)C,–,30.7 µM (active)
CC(C)C(=O)c1ccccc1,inactive,–
CC(=O)CC(C)(C)C1CCCCC1,inactive,–
C=COCC1CCC(COC=C)CC1 (stereo not given),inactive,–
CN(C)c1ccc(C=O)cc1,inactive,–
CCCCCCCCCCCCN1CCOCC1,inactive,–
CCn1cc(C(=O)O)c(=O)c2ccc(C)nc21,inactive,–
COc1cc(OC)c2ccc(=O)oc2c1,inactive,–
O=S1(=O)CC(Cl)(Cl)C(Cl)(Cl)C1,inactive,–
c1ccc(OCCOc2ccccc2)cc1,inactive,–
NC(=O)c1cccnc1,inactive,–
O=C(c1ccc(OCCN2CCCCC2)cc1)c1c(-c2ccc(O)cc2)sc2cc(O)ccc12,inactive,–
CC(C)(C)c1cc(CCC(=O)OCCSCCOC(=O)CCc2cc(C(C)(C)C)c(O)c(C(C)(C)C)c2)cc(C(C)(C)C)c1O,inactive,–
CC(C)CCCC(C)(C)O,inactive,–
O=Cc1ccccc1O,inactive,–
Nc1ccn([C@H]2CC[C@@H](CO)O2)c(=O)n1,inactive,–
CC1=CC[C@@H]2C[C@H]1C2(C)C,inactive,–
O=C1CCC(=O)N1,inactive,–
O=C1Cc2ccccc2C1,inactive,–
